Reference: PubChem BioAssay AID1159580 (chemical genetic matrix, 2015)
“And” between values parts separate entries of the source, which are not always exact repeats. Identical values can stand only once. About 2,000 (36%) of roughly 5,500 compounds were called active. Another 18% or so got no clear call; they are omitted. Rule as the data show it: active = normalized growth mostly below about 0.91 (no sharp cut-off); inconclusive = no clear call, values can overlap the other calls; inactive = mostly above about 0.92. Some of the results follow.

Test: chemical genetic growth profiling, strain panel (AID 1159580);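 also: tested at 20 µM; growth read once vehicle control cultures reached saturation at 30 °C; 1 = growth at the plate median or of vehicle wells; lower values mean less growth of the strain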
Conditions: S. cerevisiae deletion strains, growth OD

Measured: normalized growth

Cc1cc(OC(=O)c2c(C)cc(O)cc2O)cc(O)c1C(=O)O
inactive: locus YAL021C, strain ccr4, active compounds read low 1.02 | locus YAL026C, strain drs2, active compounds read low 0.991 | locus YAL030W, strain snc1, active compounds read low 0.995 | locus YBL061C, strain skt5, active compounds read low 0.973 | locus YBR009C, strain hhf1, active compounds read low 0.991 | locus YBR021W, strain FUR4, active compounds read low 1.01 | locus YBR023C, strain chs3, active compounds read low 0.978 | locus YBR171W, strain sec66, active compounds read low 0.988 | locus YBR229C, strain ROT2, active compounds read low 1.01 | locus YBR231C, strain swc5, active compounds read low 0.992 | locus YBR279W, strain paf1, active compounds read low 0.997 | locus YCL011C, strain gbp2, active compounds read low 0.991 | locus YCL016C, strain dcc1, active compounds read low 0.992 | locus YCL029C, strain bik1, active compounds read low 1 | locus YCL061C, strain MRC1, active compounds read low 0.989 | locus YCL069W, strain vba3, active compounds read low 0.998 | locus YCR088W, strain abp1, active compounds read low 0.997 | locus YDL005C, strain med2, active compounds read low 0.983 | locus YDL035C, strain GPR1, active compounds read low 1 | locus YDL040C, strain nat1, active compounds read low 0.98 | locus YDL074C, strain BRE1, active compounds read low 0.999 | locus YDL101C, strain DUN1, active compounds read low 1.01 | locus YDL134C, strain PPH21, active compounds read low 0.99 | locus YDL185W, strain tfp1, active compounds read low 1 | locus YDL192W, strain arf1, active compounds read low 0.979 | locus YDR001C, strain nth1, active compounds read low 1 | locus YDR069C, strain doa4, active compounds read low 0.966 | locus YDR101C, strain arx1, active compounds read low 0.977 | locus YDR137W, strain rgp1, active compounds read low 0.985 | locus YDR159W, strain sac3, active compounds read low 0.987 | locus YDR162C, strain NBP2, active compounds read low 1.01 | locus YDR195W, strain ref2 0.962 | locus YDR297W, strain sur2, active compounds read low 0.99 | locus YDR318W, strain mcm21, active compounds read low 0.981 | locus YDR334W, strain swr1, active compounds read low 0.987 | locus YDR335W, strain msn5, active compounds read low 1.01 | locus YDR388W, active compounds read low 1.02 | locus YDR392W, strain spt3, active compounds read low 0.991 | locus YDR502C, strain sam2, active compounds read low 0.979 | locus YEL003W, strain gim4, active compounds read low 0.972 | locus YEL037C, strain rad23, active compounds read low 1 | locus YEL061C, strain CIN8 (second series), active compounds read low 0.993 | locus YEL061C, strain CIN8, active compounds read low 1.01 | locus YER015W, strain faa2, active compounds read low 0.986 | locus YER016W, strain bim1, active compounds read low 0.993 | locus YER110C, active compounds read low 1.01 | locus YER111C, strain swi4, active compounds read low 0.974 | locus YER155C, strain BEM2 (second series), active compounds read low 0.966 | locus YER155C, strain BEM2, active compounds read low 1.02 | locus YER167W, strain BCK2, active compounds read low 1.01 | locus YFR010W, strain ubp6, active compounds read low 0.968 | locus YGL078C, strain dbp3, active compounds read low 0.967 | locus YGL086W, strain mad1, active compounds read low 0.972 | locus YGL167C, strain pmr1, active compounds read low 0.972 | locus YGL173C, strain kem1, active compounds read low 0.981 | locus YGL227W, strain vid30, active compounds read low 0.996 | locus YGL240W, strain doc1, active compounds read low 0.957 | locus YGL248W, strain PDE1, active compounds read low 1 | locus YGL253W, strain hxk2, active compounds read low 0.99 | locus YGR135W, strain pre9, active compounds read low 0.973 | locus YGR252W, strain gcn5, active compounds read low 0.935 | locus YHR013C, strain ard1, active compounds read low 0.966 | locus YHR027C, strain rpn1, active compounds read low 1.01 | locus YHR030C, strain SLT2, active compounds read low 0.976 | locus YHR079C, strain IRE1 (second series), active compounds read low 1 | locus YHR079C, strain IRE1, active compounds read low 0.968 | locus YHR094C, strain hxt1, active compounds read low 1.02 | locus YHR129C, strain ARP1, active compounds read low 0.997 | locus YHR142W, strain chs7, active compounds read low 1 | locus YHR200W, strain rpn10, active compounds read low 0.985 | locus YIL066C, strain RNR3, active compounds read low 1.01 | locus YIL073C, strain SPO22, active compounds read low 1.01 | locus YIL125W, strain kgd1, active compounds read low 0.995 | locus YIR030C, strain dcg1, active compounds read low 1 | locus YJL092W, strain hpr5, active compounds read low 0.989 | locus YJL095W, strain BCK1 (second series), active compounds read low 0.986 | locus YJL095W, strain BCK1, active compounds read low 0.991 and 0.996 | locus YJL115W, strain asf1, active compounds read low 0.987 | locus YJL129C, strain trk1, active compounds read low 0.983 | locus YJL134W, strain LCB3, active compounds read low 1.02 | locus YJL154C, strain vps35, active compounds read low 0.993 | locus YJL164C, strain tpk1, active compounds read low 1.02 | locus YJL166W, strain qcr8, active compounds read low 0.987 | locus YJL168C, strain set2, active compounds read low 1 | locus YJL187C, strain SWE1 (second series), active compounds read low 0.993 | locus YJL187C, strain SWE1, active compounds read low 1 | locus YJR043C, strain POL32, active compounds read low 1 | locus YJR066W, strain TOR1, active compounds read low 0.894 | locus YJR075W, strain HOC1, active compounds read low 1.01 | locus YKL009W, strain mrt4, active compounds read low 0.991 | locus YKL068W, active compounds read low 1.02 | locus YKL085W, strain MDH1 (second series), active compounds read low 1 | locus YKL085W, strain MDH1, active compounds read low 1 | locus YKL160W, strain elf1, active compounds read low 1.02 | locus YKL190W, strain CNB1, active compounds read low 1.01 | locus YKR001C, strain vps1, active compounds read low 0.98 | locus YKR026C, strain gcn3, active compounds read low 0.983 | locus YKR091W, strain srl3, active compounds read low 0.992 | locus YLL001W, strain dnm1, active compounds read low 1.01 | locus YLL026W, active compounds read low 0.991 | locus YLL041C, strain sdh2, active compounds read low 0.972 | locus YLR027C, strain aat2, active compounds read low 0.99 | locus YLR039C, strain RIC1, active compounds read low 0.914 | locus YLR058C, strain SHM2, active compounds read low 0.992 | locus YLR102C, strain apc9, active compounds read low 1.01 | locus YLR113W, strain HOG1, active compounds read low 1.01 | locus YLR221C, strain rsa3, active compounds read low 0.979 | locus YLR258W, strain gsy2, active compounds read low 0.992 | locus YLR262C, strain YPT6 (second series), active compounds read low 1.01 | locus YLR262C, strain YPT6, active compounds read low 0.989 | locus YLR268W, strain sec22, active compounds read low 0.983 | locus YLR320W, strain mms22, active compounds read low 0.975 | locus YLR330W, strain CHS5, active compounds read low 1.01 | locus YLR342W, strain FKS1 (second series), active compounds read low 1.01 | locus YLR342W, strain FKS1, active compounds read low 0.991 | locus YLR357W, strain rsc2, active compounds read low 0.984 | locus YLR370C, strain arc18, active compounds read low 0.978 | locus YLR371W, strain rom2, active compounds read low 1 | locus YLR384C, strain iki3, active compounds read low 0.963 | locus YLR418C, strain cdc73, active compounds read low 0.951 | locus YML016C, strain PPZ1, active compounds read low 1.01 | locus YML032C, strain rad52, active compounds read low 0.979 | locus YML120C, strain ndi1, active compounds read low 0.994 | locus YML124C, strain tub3, active compounds read low 1 | locus YMR058W, strain fet3, active compounds read low 0.99 | locus YMR078C, strain ctf18, active compounds read low 1 | locus YMR125W, strain sto1, active compounds read low 0.992 | locus YMR129W, active compounds read low 0.996 | locus YMR205C, strain PFK2, active compounds read low 1.03 | locus YMR223W, strain ubp8, active compounds read low 0.975 | locus YMR231W, strain pep5, active compounds read low 0.955 | locus YMR307W, strain GAS1, active compounds read low 0.988 | locus YNL067W, strain RPL9B, active compounds read low 1 | locus YNL071W, strain lat1, active compounds read low 1.02 | locus YNL153C, strain GIM3, active compounds read low 0.985 | locus YNL183C, strain NPR1, active compounds read low 0.933 | locus YNL209W, strain ssb2, active compounds read low 0.996 | locus YNL233W, strain BNI4, active compounds read low 0.989 | locus YNL248C, strain rpa49, active compounds read low 0.992 | locus YNL250W, strain rad50, active compounds read low 1.03 | locus YNL271C, strain bni1, active compounds read low 1.01 | locus YNL298W, strain CLA4, active compounds read low 0.986 | locus YNL307C, strain MCK1, active compounds read low 1 | locus YNL322C, strain KRE1 (second series), active compounds read low 0.974 | locus YNL322C, strain KRE1, active compounds read low 0.986 | locus YNR049C, strain mso1, active compounds read low 0.975 | locus YNR052C, strain pop2, active compounds read low 0.978 | locus YOL006C, strain TOP1, active compounds read low 1.08 | locus YOL012C, strain htz1 1.01 | locus YOL147C, strain pex11, active compounds read low 1.01 | locus YOR001W, strain rrp6, active compounds read low 0.96 | locus YOR061W, strain CKA2, active compounds read low 1.01 | locus YOR069W, strain VPS5, active compounds read low 1.01 | locus YOR070C, strain gyp1, active compounds read low 1 | locus YOR080W, strain dia2, active compounds read low 0.975 | locus YOR083W, strain WHI5, active compounds read low 1.03 | locus YOR106W, strain vam3, active compounds read low 1.03 | locus YOR136W, strain idh2, active compounds read low 1.01 | locus YOR144C, strain elg1, active compounds read low 1.01 | locus YOR184W, strain ser1, active compounds read low 0.973 | locus YOR231W, strain MKK1, active compounds read low 0.974 | locus YOR265W, strain rbl2, active compounds read low 0.991 | locus YOR270C, strain vph1, active compounds read low 0.99 | locus YOR290C, strain snf2, active compounds read low 0.969 | locus YOR316C, strain cot1, active compounds read low 1.01 | locus YPL051W, strain arl3, active compounds read low 0.993 | locus YPL078C, strain atp4, active compounds read low 1.03 | locus YPL106C, strain sse1, active compounds read low 0.99 | locus YPL240C, strain hsp82, active compounds read low 0.974 | locus YPL241C, strain CIN2, active compounds read low 1.02 | locus YPL256C, strain CLN2, active compounds read low 1.01 | locus YPR119W, strain clb2, active compounds read low 1.01 | locus YPR141C, strain kar3, active compounds read low 1.02 | locus YPR163C, strain tif3, active compounds read low 0.983 | locus YPR167C, strain met16, active compounds read low 0.976 | strain wtn01, active compounds read low 0.978
